The record followed here is PubChem BioAssay (Tox21).

Assay [1] is described as follows: Nuclear factor erythroid 2-related factor 2/antioxidant responsive element (Nrf2/ARE) small molecule agonists: qHTS cell viability counter screen in human keratinocytes (AID 1919968; active = well fitted curve in the direction sought with a large enough effect in the repeat runs; an effect the other way counts as inactive or inconclusive; also: nearly all actives have a fitted effect of over 55% in size). In outline: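 In human HaCaT keratinocytes stably expressing an ARE-driven luciferase, compound exposure lasted 23 h at 37 C under 5% CO2. Viable cells are quantified with a protease-based fluorogenic reagent (CellTiter-Fluor) read 1 h after addition.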
(In qHTS, concentration-response curves come from the screen itself.)

Assay [2] in a line: Nuclear factor erythroid 2-related factor 2/antioxidant responsive element (Nrf2/ARE) small molecule agonists: luciferase reporter gene qHTS assay in human keratinocytes (AID 1919969). Also: nearly all actives have a fitted effect of over 35% in size. Also: potency is read from the fitted curve at half-maximal effect. In general terms: Reporter assays use an easily measured gene product as a stand-in for the process of interest.
Assay [3] has as its target Gonadotropin-releasing hormone receptor (Homo sapiens) (UniProt P30968). As to the kind of experiment: Human gonadotropin-releasing hormone receptor (GnRHR) small molecule agonists, calcium flux assay in GnRHR-HEK293 cells (AID 1920063). Also: nearly all actives have a fitted effect of over 35% in size. The essentials: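 Intracellular calcium rise is the read-out: engineered human GnRHR HEK293 cells, dye-loaded, are exposed to DMSO-dissolved compounds and fluorescence at Ex/Em 480/540 is tracked for 3 min.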
(Calcium flux is commonly read through the fluorescence of an indicator in the cells.)

Assay [4] addresses KiSS-1 receptor (Homo sapiens) (UniProt Q969F8). The experiment in a line: Human kisspeptin (KISS1R) small molecule agonists, calcium flux assay in KISS1R-HEK293 cells (AID 1920064; active = well fitted curve in the direction sought with a large enough effect in the repeat runs; an effect the other way counts as inactive or inconclusive). The essentials: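 Concentration-response testing used 15 concentrations in triplicate on human KISS1R-expressing HEK293 cells. Calcium-dependent fluorescence (Ex/Em 480/540) was followed kinetically for 3 min after compound transfer.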

The nature of assay [5]: G protein-coupled receptor (GPCR) small molecule agonists, calcium flux assay: HEK293 wild type cell line counter screen (AID 1920065). In outline: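 Fluorescence intensity signals activation. After overnight (18 h) culture and a 1 h calcium dye load at 37 C, compounds are added by pin tool and the plate read at 480/540 nm for 3 min in 1 s steps.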
The nature of assay [6]: p53 small molecule agonists, cell-based qHTS assay with rat liver microsomes (AID 1963578). The essentials:
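Metabolic activation by rat liver microsomes and NADPH, each 0.5 mg/mL final, added right after compounds to p53RE-bla reporter cells (4,000/well, plated 5 h earlier). 16 h at 37 C, then LiveBLAzer substrate for 2 h at room temperature in the dark; fluorescence read-out.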

Assay [7] can be described thus: p53 small molecule agonists, cell-based qHTS assay with human liver microsomes: qHTS cell viability counter screen (AID 1963579). Also: nearly all actives have a fitted effect of over 45% in size. In outline:
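Metabolic activation used human liver microsomes and NADPH, both 0.5 mg/mL final, over 16 hours at 37 C on p53RE-bla cells (4,000/well). Cytotoxicity measured by CellTiter-Glo luminescence, 30 min at room temperature.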

Assay [8] is described as follows: p53 small molecule agonists, cell-based qHTS assay with rat liver microsomes: qHTS cell viability counter screen (AID 1963580). Also: nearly all actives have a fitted effect of over 45% in size. In outline: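 After the beta-lactamase ratio was read, CellTiter-Glo was added to the same wells and luminescence measured at 30 min; cells had been treated 16 h at 37 C with compounds, rat liver microsomes and NADPH (0.5 mg/mL final each).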

Assay [9] can be described thus: p53 small molecule agonists, cell-based qHTS assay: qHTS cell viability counter screen (AID 1963581). Also: nearly all actives have a fitted effect of over 45% in size. The essentials: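 Luminescence from CellTiter-Glo, reflecting ATP content, serves as the cytotoxicity measure; it is taken after the 2 h reporter substrate step in HCT-116 p53RE-bla cells dosed for 16 h at 37 C.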
Assay [10] can be described thus: p53 small molecule agonists, cell-based qHTS assay (AID 1963582; active = well fitted activation curve with a large enough effect in the signal ratio in the repeat runs, not every such curve was filed as active; the % refers to the signal ratio). The essentials: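 After plating, p53RE-bla cells sat 5 h in the incubator; compounds or DMSO vehicle were pinned in; a 16 h incubation at 37 C followed; FRET substrate was added and, 2 h later at RT, fluorescence was measured.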
Assay [11] has as its target 5-hydroxytryptamine receptor 2A (Homo sapiens) (UniProt P28223). As to the kind of experiment: 5-hydroxytryptamine receptor 2A (HTR2A) small molecule antagonists, cell-based qHTS assay (AID 1963586). Also: nearly all actives have a fitted effect of over 45% in size. In outline: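 CHO cells stably expressing human HTR2A were plated for 18 h at 37 C, then loaded with calcium dye for 1 h. Compounds were preincubated 5 min at room temperature before DOI (4 nM solution) was added. Kinetic fluorescence was read for 3 min.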

Assay [12] shares this target. The experiment in a line: 5-hydroxytryptamine receptor 2A (HTR2A) small molecule agonists, cell-based qHTS assay (AID 1963587). Also: nearly all actives have a fitted effect of over 30% in size. Also: potency is read from the fitted curve at half-maximal effect. In outline:
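CHO cells stably expressing human HTR2A, plated 18 h, loaded with calcium dye 1 h at 37 C. Agonist mode: compounds added and intracellular calcium fluorescence recorded kinetically for 2 min at 1 sec intervals.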

Assay [13] addresses Muscarinic acetylcholine receptor M1 (Homo sapiens) (UniProt P11229). As to the kind of experiment: Cholinergic receptor muscarinic 1 (CHRM1) small molecule antagonists, cell-based qHTS assay (AID 1963588). Also: nearly all actives have a fitted effect of over 40% in size. In outline: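 Compounds were tested at 15 concentrations in three independent runs. Dye-loaded CHRM1-CHO cells were exposed 5 min at room temperature before stimulation by acetylcholine added at 50nM. Intracellular calcium was read kinetically on FDSS for 3 min.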

The target is the same in assay [14]. As to the kind of experiment: Cholinergic receptor muscarinic 1 (CHRM1) small molecule agonists, cell-based qHTS assay (AID 1963589). Also: nearly all actives have a fitted effect of over 35% in size. The essentials:
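Fluorescent calcium dye reports M1 activation in stably transfected CHO cells. Compounds, 15 concentrations, added after 1 h dye loading at 37 C; kinetic reading at 1 sec intervals.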

Assay [15] in a line: cAMP Responsive Elements (CRE) small molecule agonists, cell-based qHTS assay (AID 1963590). In outline:
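Compound exposure lasted 3 h at 37 C/5% CO2 in CRE-bla HEK 293T cells grown in assay medium with 10% dialyzed FBS and 25 mM HEPES. Reporter signal came from LiveBLAzer B/G FRET substrate, 2 h, room temperature.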

Assay [16] is described as follows: cAMP Responsive Elements (CRE) small molecule antagonists, cell-based qHTS assay (AID 1963591; active = well fitted inhibition curve with a large enough effect in the signal ratio in the repeat runs, not every such curve was filed as active; the % refers to the signal ratio). In outline: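 Stimulation used NKH477 at a final 0.25 uM for 3 h in compound-treated CRE-bla HEK293T cells, seeded 18 h beforehand. Reporter activity was measured with LiveBLAzer B/G FRET substrate after 2 h at room temperature.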
Assay [17] addresses Beta-2 adrenergic receptor (Homo sapiens) (UniProt P07550). The experiment in a line: Adrenergic beta2 receptor (ADRB2) small molecule antagonists, cell-based qHTS assay (AID 1963592). Also: series mostly up to about 92 µM; nearly all actives have a fitted effect of over 50% in size. The essentials: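 Assay format: CHO-ADRB2 cells, 18-20hr seeding at 37C/5% CO2, then compound plus 1nM isoproterenol agonist mix for 0.5hr RT. Homogeneous time-resolved fluorescence cAMP detection after 1hr, expressed as 665/615 nm ratio.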

Assay [18] addresses D(2) dopamine receptor (Homo sapiens) (UniProt P14416). As to the kind of experiment: Dopamine D2 receptor (DRD2) small molecule agonists, cell-based qHTS assay (AID 1963594). Also: nearly all actives have a fitted effect of over 35% in size. The essentials: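 HEK293 cells stably expressing human DRD2, pre-treated with PDE inhibitor Ro20-1724 (0.1 mM final) and compound 10 min at room temperature, then stimulated with NKH477 (200nM […]) for 30 min. cAMP read by HTRF (665/620 nm).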

Assay [19] shares this target. As to the kind of experiment: Dopamine D2 receptor (DRD2) small molecule antagonists, cell-based qHTS assay (AID 1963595; active = well fitted inhibition curve with a large enough effect in the signal ratio in the repeat runs, with a control signal flat; the % refers to the signal ratio). The essentials:
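Antagonist mode in DRD2-HEK293 cells: after compound addition with 0.1 mM Ro20-1724, cells received quinpirole (12 nM) and NKH477 (200 nM) for 30 min at room temperature; HTRF cAMP read after 1 h detection.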

Assay [20] addresses Beta-2 adrenergic receptor (Homo sapiens) (UniProt P07550). The experiment in a line: Adrenergic beta2 receptor (ADRB2) small molecule agonists, cell-based qHTS assay (AID 1963593).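 Also: CHO cells stably overexpressing human ADRB2.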 The essentials:
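CHO cells stably over-expressing ADRB2 were plated overnight at 37C, then dosed with compounds plus a stimulation mix containing 100uM IBMX and 25uM Ro-20-1724 for 0.5hr at room temperature. cAMP was measured by HTRF competition, 1hr.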

Results filed as inconclusive are left out. A structure can be active in one record and inactive in another. Activity calls are given as the source filed them. Unless noted, calls follow the shape of the full dose curve.

Sequence of D(2) dopamine receptor (Homo sapiens) (P14416 whole entry, looked up): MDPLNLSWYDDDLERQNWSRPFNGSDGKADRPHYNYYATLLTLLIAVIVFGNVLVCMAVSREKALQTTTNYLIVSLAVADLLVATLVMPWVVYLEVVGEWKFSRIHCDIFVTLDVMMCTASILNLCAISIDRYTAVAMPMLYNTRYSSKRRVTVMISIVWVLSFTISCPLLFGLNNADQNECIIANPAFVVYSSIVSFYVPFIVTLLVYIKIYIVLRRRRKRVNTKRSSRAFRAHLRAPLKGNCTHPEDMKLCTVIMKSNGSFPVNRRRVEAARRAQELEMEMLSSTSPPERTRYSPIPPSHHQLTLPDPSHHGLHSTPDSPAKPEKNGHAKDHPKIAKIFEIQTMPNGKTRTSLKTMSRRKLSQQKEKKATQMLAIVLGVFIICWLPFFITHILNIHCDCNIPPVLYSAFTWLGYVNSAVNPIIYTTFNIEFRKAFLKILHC
Sequence of Gonadotropin-releasing hormone receptor (Homo sapiens) (P30968 whole entry, looked up): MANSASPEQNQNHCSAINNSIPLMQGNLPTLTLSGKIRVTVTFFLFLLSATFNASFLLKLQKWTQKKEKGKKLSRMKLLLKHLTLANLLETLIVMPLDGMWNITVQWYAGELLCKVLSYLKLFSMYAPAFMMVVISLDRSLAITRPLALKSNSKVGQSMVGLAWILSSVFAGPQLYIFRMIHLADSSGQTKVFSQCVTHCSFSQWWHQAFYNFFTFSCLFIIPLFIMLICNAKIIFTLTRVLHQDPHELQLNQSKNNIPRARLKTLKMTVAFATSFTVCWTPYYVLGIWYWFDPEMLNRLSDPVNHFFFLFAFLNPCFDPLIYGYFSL
Sequence of KiSS-1 receptor (Homo sapiens) (Q969F8 whole entry, looked up): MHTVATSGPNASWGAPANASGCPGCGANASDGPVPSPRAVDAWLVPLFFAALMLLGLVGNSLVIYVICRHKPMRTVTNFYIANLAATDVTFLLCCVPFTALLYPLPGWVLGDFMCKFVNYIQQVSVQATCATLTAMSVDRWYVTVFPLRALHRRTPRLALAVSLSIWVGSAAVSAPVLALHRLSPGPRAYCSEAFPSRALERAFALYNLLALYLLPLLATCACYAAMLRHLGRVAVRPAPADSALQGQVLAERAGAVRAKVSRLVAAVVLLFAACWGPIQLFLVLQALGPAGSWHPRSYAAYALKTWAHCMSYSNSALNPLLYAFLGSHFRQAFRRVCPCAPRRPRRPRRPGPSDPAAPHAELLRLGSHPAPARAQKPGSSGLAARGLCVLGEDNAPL
Sequence of Beta-2 adrenergic receptor (Homo sapiens) (P07550 whole entry, looked up): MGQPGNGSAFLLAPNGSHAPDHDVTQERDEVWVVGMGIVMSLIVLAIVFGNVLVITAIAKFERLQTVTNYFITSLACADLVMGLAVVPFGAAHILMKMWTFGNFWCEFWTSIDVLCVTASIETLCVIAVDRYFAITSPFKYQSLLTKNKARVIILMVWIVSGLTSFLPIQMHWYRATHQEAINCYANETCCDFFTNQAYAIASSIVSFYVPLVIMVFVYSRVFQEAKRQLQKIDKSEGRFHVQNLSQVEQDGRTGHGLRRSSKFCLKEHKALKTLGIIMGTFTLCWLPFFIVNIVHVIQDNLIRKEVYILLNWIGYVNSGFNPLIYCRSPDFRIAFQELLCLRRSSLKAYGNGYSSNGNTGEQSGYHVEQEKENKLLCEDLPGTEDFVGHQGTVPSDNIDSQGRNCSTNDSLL
Sequence of Muscarinic acetylcholine receptor M1 (Homo sapiens) (P11229 whole entry, looked up): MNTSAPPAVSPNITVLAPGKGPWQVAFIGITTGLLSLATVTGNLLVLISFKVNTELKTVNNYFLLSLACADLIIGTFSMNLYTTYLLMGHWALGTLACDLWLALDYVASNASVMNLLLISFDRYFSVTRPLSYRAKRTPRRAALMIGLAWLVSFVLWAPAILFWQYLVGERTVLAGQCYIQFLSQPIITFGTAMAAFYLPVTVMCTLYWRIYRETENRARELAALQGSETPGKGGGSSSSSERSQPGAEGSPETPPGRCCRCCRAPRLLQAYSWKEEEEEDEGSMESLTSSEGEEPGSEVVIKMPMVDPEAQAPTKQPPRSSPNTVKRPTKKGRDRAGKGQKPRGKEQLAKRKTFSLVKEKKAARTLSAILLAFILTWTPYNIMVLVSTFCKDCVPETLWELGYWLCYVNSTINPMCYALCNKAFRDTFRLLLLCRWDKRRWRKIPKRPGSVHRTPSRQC
Sequence of 5-hydroxytryptamine receptor 2A (Homo sapiens) (P28223 whole entry, looked up): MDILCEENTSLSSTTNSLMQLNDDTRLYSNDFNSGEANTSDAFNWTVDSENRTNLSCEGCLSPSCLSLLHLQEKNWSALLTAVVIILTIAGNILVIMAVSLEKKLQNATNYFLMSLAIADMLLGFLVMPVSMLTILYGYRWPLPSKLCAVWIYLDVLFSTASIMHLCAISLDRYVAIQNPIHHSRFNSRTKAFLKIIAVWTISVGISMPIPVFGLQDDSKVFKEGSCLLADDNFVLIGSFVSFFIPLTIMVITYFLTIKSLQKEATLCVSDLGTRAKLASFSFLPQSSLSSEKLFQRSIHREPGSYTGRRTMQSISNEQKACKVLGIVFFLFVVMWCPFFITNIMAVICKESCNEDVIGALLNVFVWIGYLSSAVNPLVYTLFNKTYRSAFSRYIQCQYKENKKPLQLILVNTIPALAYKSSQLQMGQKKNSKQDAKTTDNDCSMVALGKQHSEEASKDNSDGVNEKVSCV

As to `CCC(C)(C)C1CCC(=O)CC1`, the Potency entry in assay [1], in assay [2], in assay [3], in assay [4], in assay [5] and in assay [6] was “inactive” in each case. Also, the Potency entry in assay [7], in assay [8], in assay [9], in [10], in assay [11] and in assay [12] was “inactive” in each case. Further, the Potency result in assay [13], in assay [14], in assay [15], in assay [16], in assay [17] and in assay [18] was “inactive” each time. The Potency result in assay [19] was “inactive”.
In the case of `ClC/C=C\CCl`, the Potency entry in assay [1], in assay [2], in assay [3], in assay [4], in assay [5] and in assay [6] was “inactive” each time. Besides, the Potency entry in assay [7], in assay [8], in assay [9], in assay [10], in assay [11] and in assay [12] was “inactive” each time. Moreover, the Potency result in assay [13], in assay [14], in assay [15], in assay [16], in assay [17] and in assay [18] was “inactive” in each case. The Potency result in assay [19] was “inactive”.
For `O=c1[nH]c(=O)c2ccccc2o1`, the Potency result in assay [1], in assay [2], in assay [3], in assay [4], in assay [5] and in assay [6] was “inactive” throughout. For the same compound, the Potency entry in [7], in assay [8], in assay [9], in assay [10], in [12] and in assay [13] was “inactive” each time. For the same compound, the Potency entry in assay [14], in assay [15], in assay [16], in assay [17], in [20] and in assay [18] was “inactive” throughout. The Potency result in [19] was “inactive”.
In the case of `CCCC(C)C(O)CC` (stereo not drawn), the Potency result in [1], in [2], in [3], in assay [4], in assay [5] and in assay [6] was “inactive” each time. Besides, the Potency entry in [7], in [8], in assay [9], in assay [10], in [11] and in [12] was “inactive” throughout. Besides, the Potency entry in [13], in [14], in [15], in [17], in assay [20] and in assay [19] was “inactive” in each case.
Take `Nc1ccc(S(=O)(=O)Nc2ccc(Cl)nn2)cc1`: the Potency result in [1], in assay [2], in assay [3], in assay [4], in assay [5] and in [7] was “inactive” each time. Moreover, the Potency result in assay [8], in assay [9], in assay [10], in assay [11], in assay [12] and in assay [13] was “inactive” each time. The Potency entry in assay [15], in assay [20], in [18] and in assay [19] was “inactive” throughout.
With `CCCCC(CC)COCC1CO1` (stereo not drawn), the Potency entry in assay [1], in [2], in [3], in [4], in assay [5] and in [7] was “inactive” throughout. Moreover, the Potency entry in assay [8], in [9], in [12], in [13], in assay [14] and in assay [15] was “inactive” in each case. In addition, the Potency entry in [16], in assay [17], in assay [20], in [18] and in [19] was “inactive” in each case.
Consider `CCCCCCCCCCCCOCC1CO1` (stereo not drawn), for which the Potency entry in [1], in [3], in assay [4], in [5], in assay [7] and in assay [8] was “inactive” in each case. Further, the Potency result in assay [9], in assay [11], in [12], in [13], in assay [14] and in assay [15] was “inactive” throughout. The Potency result in assay [16], in assay [17], in [18] and in [19] was “inactive” throughout. The Potency in assay [2] is 46.3 µM (active).
As for `N[C@@H](Cc1c[nH]c2ccccc12)C(=O)O`, the Potency entry in [1], in assay [2], in assay [3], in assay [4], in [5] and in [7] was “inactive” throughout. For the same compound, the Potency entry in assay [8], in assay [9], in [11], in [13], in assay [14] and in [15] was “inactive” throughout. In addition, the Potency entry in assay [16], in assay [17], in assay [20], in [18] and in [19] was “inactive” each time. Further, the Potency in assay [12] is 34.7 µM (active) and inactive.
